MITF primary – blocks human microphthalmia-associated transcription factor; AID 1259374; AlphaScreen MITF homodimerization, bead proximity signal; inhibition, % at 2.6 µM; O75030; actives 0.91% (n = 650,000); in the data active = inhibition above about 50%;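 also: 0% = vehicle wells with protein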
TEAD-YAP block – TEAD-YAP interaction inhibition | inhibition, % at 9.12 µM | AID 1259422 | actives 1.4% (n = 640,000) | HEK-TIYL cells, TEAD-Gal4/YAP UAS-luciferase luminescence; in the data active = inhibition above about 32%;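 also: 0% = median of test compound wells and 100% = reference inhibitor wells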
GPR151 activ – activators of human GPR151; PathHunter beta-arrestin GPR151 cells, luminescence; actives 1% (n = 650,000); activation, % at 11.2 µM; Q8TDV0; in the data active = activation above about 4.9%;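 also: 0% = median of compound wells and 100% = cells with positive control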
FBW7 act – human FBW7 E3 ligase activation, primary screen | actives 0.13% (n = 650,000) | AlphaScreen FBW7–phospho-cyclin E peptide binding, activator screen | normalized activity (activation), % at 26.1 µM | Q969H0; in the data active = normalized activity above about 1.9%;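 also: purified mutant Fbw7 with reduced substrate affinity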
Target sequence (Q969H0 whole entry, looked up): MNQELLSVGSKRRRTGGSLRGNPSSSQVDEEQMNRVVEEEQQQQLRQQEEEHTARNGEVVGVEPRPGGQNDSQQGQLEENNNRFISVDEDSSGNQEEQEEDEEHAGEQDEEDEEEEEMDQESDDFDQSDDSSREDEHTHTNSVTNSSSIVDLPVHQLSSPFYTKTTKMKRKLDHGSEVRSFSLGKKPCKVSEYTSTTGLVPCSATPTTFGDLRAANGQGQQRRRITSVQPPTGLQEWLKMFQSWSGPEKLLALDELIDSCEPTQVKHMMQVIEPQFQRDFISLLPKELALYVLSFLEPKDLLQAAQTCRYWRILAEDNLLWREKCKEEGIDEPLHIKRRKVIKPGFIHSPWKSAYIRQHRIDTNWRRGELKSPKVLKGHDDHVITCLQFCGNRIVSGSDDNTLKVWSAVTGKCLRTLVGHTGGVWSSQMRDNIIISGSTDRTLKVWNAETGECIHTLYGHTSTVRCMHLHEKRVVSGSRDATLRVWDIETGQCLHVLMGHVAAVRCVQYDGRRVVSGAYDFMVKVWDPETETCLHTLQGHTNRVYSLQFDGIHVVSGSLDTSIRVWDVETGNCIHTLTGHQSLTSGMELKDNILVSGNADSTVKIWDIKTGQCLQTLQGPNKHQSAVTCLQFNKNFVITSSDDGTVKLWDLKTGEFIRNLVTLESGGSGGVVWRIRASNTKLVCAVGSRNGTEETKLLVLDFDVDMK
Starred values were filed as active, the others as inactive; . = no result shown; ! = not active in a repeat. A selection: hits, their analogues and other compounds. The true share with any hit is near 3.4%.

SMILES	MITF primary	TEAD-YAP block	GPR151 activ	FBW7 act
Nc1nonc1-c1nc2ccccc2n1CC(=O)Nc1ccccc1F	0.8	53.9*	0.5	-0.1
Cc1ccc(/C=N/Nc2ncnc3nc[nH]c23)cc1	9.0	29.2	-2.5	-0.1
O=C(Nc1ccc([N+](=O)[O-])cc1Br)c1ccccc1O	9.7	78.1*	-2.3	-0.1
Cc1ccc(NC(=O)c2ccc(OCC(=O)Nc3ccccc3)cc2)cc1	0.4	-15.5	-0.8	0.1
CC(C)n1cc(-c2cnc3ccccc3n2)cn1	-1.2	71.6*	-8.4	-0.2
COc1ccc(/C=C2/NC(=O)N(c3cccc(Cl)c3)C2=O)cc1	-5.0	-12.4	-0.5	0.0
Cc1cccc(CN2CCN(C(=O)c3cccc(Cl)c3)CC2)c1	42.3	8.7	0.6	-0.2
CCCNc1nc(-c2ccc(OC)nc2)nc2c1ncn2-c1ccccc1	7.0	32.6*	-0.4	0.0
COc1ccccc1NC(=O)Cn1c(C)cc(=O)c2cccc(OC)c21	-10.4	37.5*	0.4	0.0
Cc1ccc(-n2nc3ccc(NC(=O)COc4ccc(Cl)cc4C)cc3n2)cc1Cl	-9.5	10.1	0.9	-0.1
c1ccc(Nc2nc(N3CCC(N4CCOCC4)CC3)nc3c2ncn3-c2ccsc2)cc1	10.9	33.0*	-0.1	-0.1
CN(C)/C=C1/S/C(=N/S(=O)(=O)c2ccccc2)N(C2CCCCC2)C1=O	2.6	-7.3	-0.9	2.5*
CN(C)c1ccc(/C=N/Nc2cccc3cccnc23)cc1	4.7	37.4*	-4.6	0.4
COc1cc(OC)cc(C(=O)N/N=C(\C)CC(=O)NCc2ccco2)c1	-7.6	50.8*	-0.7	0.6
NC(=O)c1ccc(-c2nc(NCCO)c3ncn(-c4ccccc4)c3n2)cc1	-2.2	64.2*	0.1	0.0
O=C1OC2(CCCCC2)OC(=O)C1=Cc1ccc([N+](=O)[O-])o1	66.4*	6.4	-1.0	-1.5
O=C(Nc1nnc(C23CC4CC(CC(C4)C2)C3)s1)c1cccs1	6.3	32.7*	0.4	0.0
CNC(=O)c1cc(F)ccc1Nc1cc(Nc2ccc(NC(C)=O)cc2)ncc1C(F)(F)F	0.1	38.1*	-0.2	0.0
Cc1cc(C)cc(NS(=O)(=O)Cc2ccc(Cl)cc2)c1	-6.4	-6.1	2.7	0.0
Nc1c(C(=O)NCc2cccs2)sc2nc3cc4c(cc3cc12)OCO4	-1.5	-53.8	-0.9	0.1
C=CCn1c(C)cn2c3c(=O)n(CC(C)C)c(=O)n(C)c3nc12	-7.2	6.4	1.3	-0.1
CCCSc1nnc2c(n1)OC(c1c(C)[nH]n(-c3ccccc3)c1=O)Nc1ccccc1-2 (configuration not stated)	61.5*	-36.6	-0.2	-0.2
CCCCN(CCCC)S(=O)(=O)c1ccc(C(=O)Nc2sc3c(c2C(=O)OCC)CCN(C(C)C)C3)cc1	-10.3	8.0	-0.5	0.2
CC(C)n1c(-c2cccs2)nc2c(NCCCN3CCCC3=O)ncnc21	35.0	2.9	0.7	0.2
CC1(C)CC(=O)C2=C(C1)NC(=S)NC2c1cccc(F)c1 (configuration not stated)	-1.4	52.3*	0.1	-0.1
SMILES	MITF primary	TEAD-YAP block	GPR151 activ	FBW7 act
CCOC(=O)N1CCN(C(=O)CSc2nnc(-c3c[nH]c4ccccc34)n2CC)CC1	-13.1	35.8*	-1.9	0.0
Cc1ccc2oc(-c3cc(N)ccc3O)nc2c1	7.2	-34.8	-7.8	-0.1
COc1ccc(CCNc2nc(-c3cccs3)ncc2C)cc1	9.5	43.6*	1.8	0.0
Cc1ccc(NC(=O)CSc2ccc3nnc(-c4cccnc4)n3n2)c(C)c1	7.7	-10.3	0.3	0.2
COc1ccc(-c2ccc(OCCNS(=O)(=O)c3ccc(F)cc3)nn2)cc1	-3.7	13.9	-0.2	0.1
COc1ccc(/C=C2/SC(=Nc3cccc(C)c3)NC2=O)c(OC)c1	-1.7	54.1*	0.8	0.0
CC(C)c1ccc2oc(-c3cc(N)ccc3O)nc2c1	11.0	63.9*	-3.6	-0.2
CCOc1cc(/C=C(/C#N)C(=O)Nc2ccc(O)cc2)cc(Br)c1O	-8.7	55.8*	-0.8	-0.2
O=C(N/N=C/c1ccc(O)c(Br)c1)c1cc(Br)ccc1O	-1.1	6.5	-0.1	0.0
Cc1ccc(C(=O)c2cccc(NC(=O)c3ccc(C)c([N+](=O)[O-])c3)c2)cc1C	26.0	-2.1	-0.5	0.1
O=C(NCc1cccc(C(F)(F)F)c1)c1ccc2nc(Nc3ccc(-n4ccnc4)cc3)sc2c1	-1.3	10.9	0.2	0.2
COCCCNc1nccn2c(-c3cccs3)cnc12	-11.1	9.9	-0.3	-0.1
CC(C)CNC(=O)COC(=O)c1ccc(O)cc1	9.0	3.3	0.3	0.0
O=c1cnn([C@@H]2O[C@H](CO)[C@@H](O)[C@H]2O)c(=O)[nH]1	-2.2	47.7*	0.8	-0.1
CNC(=O)c1ccccc1Nc1cc(Nc2ccc3[nH]c(=O)oc3c2)ncc1C(F)(F)F	11.4	33.1*	1.3	0.1
O=C(NCCOc1ccccc1)c1csc(Nc2ccc(N3CCOCC3)cc2)n1	-127.4	39.4*	2.5	-0.1
CCC1(c2ccccc2)NC(=O)N(CC(=O)Nc2sc3c(c2C(N)=O)CCCC3)C1=O (configuration not stated)	-6.5	-2.1	1.0	0.1
O=C(Nc1ccc(S(=O)(=O)N2CCCCC2c2cccnc2)cc1)c1ccc(S(=O)(=O)N2CCCC2)cc1 (configuration not stated)	18.3	25.6	-0.1	-0.1
N#Cc1ccc(C(=O)C(=O)c2ccccc2)cc1C#N	0.5	-7.2	-0.7	0.8
CCOC(=O)c1c(C)[nH]c(C)c1C(=O)CCl	6.5	71.1*	-0.8	0.1
CC(Sc1nccn1C)C(=O)NC(c1ccccc1)c1ccccc1 (configuration not stated)	-18.2	-0.6	0.0	-0.1
COc1cc(C2C=C(c3ccc(Cl)cc3)Nc3ncnn32)cc(OC)c1OC (configuration not stated)	11.8	63.7*	-1.0	0.0
COC(=O)C1Sc2[nH]c(=O)sc2C(c2cccc([N+](=O)[O-])c2)C1C(=O)OC (configuration not stated)	16.2	-8.6	0.3	0.4
COc1cc(/C=N/NC(=O)CCN2CCN(C)CC2)cc(OC)c1O	51.4*	-1.1	-0.2	-0.1
CCc1ccc(-c2cc(C(=O)N3CCN(Cc4ccccc4)CC3)c3ccccc3n2)cc1	16.9	64.8*	-0.4	0.1
SMILES	MITF primary	TEAD-YAP block	GPR151 activ	FBW7 act
CC(O)c1nc2ccccc2[nH]1 (configuration not stated)	-5.6	3.9	-0.6	-0.2
CCCCC[C@H](O)/C=C/[C@H]1C(=O)C[C@H](O)[C@@H]1CCCCCCCO	4.3	.	0.3	.
NCC(O)c1ccc(O)c(O)c1 (configuration not stated)	76.9*!	8.3	0.4	-0.3
c1ccc(-n2cnc3c(NC4CC4)nc(Nc4nccc5ccccc45)nc32)cc1	9.3	43.3*	-2.1	0.4
CCn1c(CN2CCN(c3ccc(F)cc3)CC2)nc2c1c(=O)n(C)c(=O)n2C	-6.8	26.6	3.1	0.0
CS(=O)(=O)Nc1cccc(-c2cnn3c(N4CCOCC4)ccnc23)c1	4.2	-1.1	-1.6	2.0*

From PubChem
